35 molecules from PubChem BioAssay can be followed below.

The nature of the assay: HepG2 liver cancer cell viability effects, profiling panel, resazurin fluorescence, 24 h, PK04 Diversity Set (AID 1172). Note: test concentration not given here. The settings on record: higher = more signal. A general note: Alamar Blue is a resazurin reagent that responds to reducing activity.
Take `C#CCN1[C@@H](Cc2ccc(O)cc2)C(=O)O[C@H](Cc2ccccc2)[C@@H]1/C=C/C1CC1`: the z-score is -1.9. Turning to `CCCCCCCCCCC(O)C1C=CC2C(=O)NC(=O)C2N1Nc1ccc(Cl)cc1Cl` (stereo not given), the z-score was -2.55.

On to `O=C(NCc1ccccc1)[C@@H]1c2ccccc2C(=O)N(C2Cc3ccccc3C2)[C@H]1c1ccc(CO)cc1`, for which the z-score was -0.786.

On to `CN(C)CCCCCCNC(=O)[C@@H]1C[C@@H]2C(=O)N3CCC[C@H]3C(=O)N2[C@@H]1c1ccc(O)cc1`, for which the z-score was -0.627. `N#Cc1ccc(C(O)C2C=CC3C(=O)N(c4ccccc4)C(=O)C3N2Nc2ccccc2F)cc1` (stereo not given) yielded a z-score of 1.46.

Regarding `COc1ccc([Si](C)(C)[C@@H]2[C@@H](CC(=O)N3Cc4ccccc4C[C@H]3CO)O[C@]3(C(=O)N(Cc4cccc(N5CCC5=O)c4)c4ccccc43)[C@H]2C)cc1`, the z-score was -0.0715. In turn, `CS(=O)(=O)CCOC(=O)C1=CC(CCCO)=CC(C2CC2)N(Cc2cc3c(cc2Br)OCO3)C=C1C(=O)OCCS(C)(=O)=O` (stereo not given) returned a z-score of 0.0423. The figure for `NC(=O)N1C(=O)C2C(C1=O)C1C=C(CCCO)C2C(C2CC2)N1Cc1cc2c(cc1Br)OCO2` (stereo not given) is -0.437. For `O=C1OCCC=C[C@H]2OC34C=CCN(CCN5CCOCC5)C(=O)[C@H]3N(CCCCCO)C(=O)[C@@H]4C12` (stereo not given in full), the z-score was -0.123.

As to `CC(CO)N1C(=O)[C@@H]2C3C(=O)OCCC/C=C\[C@H]3OC23C=CCN(CCN2CCOCC2)C(=O)[C@@H]13` (stereo not given in full), the z-score was -0.167.

For the molecule `CCCCCCc1nc(-c2ccc(-c3ccc(Cl)c(Cl)c3)o2)c(C)c2c1[Si](C(C)C)(C(C)C)OC2`, the z-score was -0.865. On to `CCOc1cc(C(O)C2C=CC3C(=O)N(c4ccccc4)C(=O)C3N2Nc2ccc(C(C)C)cc2)ccc1O` (stereo not given), for which the z-score is -1.14. For the molecule `CCOC(=O)C1=C[C@@H](C(C)C)N(S(=O)(=O)c2ccc(C)cc2)[C@H]1c1ccccc1F`, the z-score was -0.298. As for `COc1cc2c(cc1O)C(c1cccs1)N(Cc1cccc(OC(F)(F)F)c1)CC2` (stereo not given), the z-score is -0.688.

`C=CCN1C(=O)[C@]2(Cc3ccccc3)N=C(c3ccc(OCCCO)cc3)O[C@@H]2c2ccccc21`: the z-score was -0.983. With `COc1ccc([Si](C)(C)[C@@H]2[C@@H](CCn3cc(CCO)nn3)O[C@]3(C(=O)N(Cc4cccc(N5C(=O)c6cccc7cccc5c67)c4)c4ccccc43)[C@H]2C)cc1`, the z-score was -3.66.

Regarding `C=CCN(Cc1ccccc1)C(=O)C(c1cccs1)N(C(=O)/C=C\C(=O)O)c1ccc(CCOCCO)cc1` (stereo not given), the z-score was -0.552. With `COC(=O)c1c2oc(c1C(=O)OC)C(=O)NC1(CCCCC1)c1cn(nn1)C[C@H](Cc1ccccc1)NC(=O)N[C@H](CO)CC2`, the z-score worked out at 1.68. Regarding `CC(=O)NCCCC[C@@H]1NC(=O)[C@H]2C[C@@H](C(=O)NCCCCCNC(=O)CS)[C@@H](c3ccc(O)cc3)N2C1=O`, the z-score was -0.0321. Take `COCCCNC(=O)[C@@]1(CCS(=O)(=O)c2ccccc2)N=C(c2ccc(OCCCO)cc2)O[C@H]1c1ccccc1N=[N+]=[N-]`: the z-score is 0.531.

In turn, `COc1ccc(NN2C(C(O)c3ccc(N(C)C)cc3)C=CC3C(=O)N(C4CCCCC4)C(=O)C32)cc1` (stereo not given) returned a z-score of 0.252. Take `[N-]=[N+]=NCc1ccccc1[C@@H]1OC(c2ccc(OCCCO)cc2)=N[C@]1(CCS(=O)(=O)c1ccccc1)C(=O)N1CCCCC1`: the z-score is -0.227. The same measure for `COC(=O)C[C@H]1O[C@@H](CCc2ccccc2)[C@@H](C)[C@@H]1[Si](C)(C)c1ccc(OC)cc1`: 0.294. For the molecule `CN1C(=O)C2C=CC(C(O)c3ccccc3)N(N3CCCCC3)C2C1=O` (stereo not given), the z-score was -0.894. In turn, `COC(=O)[C@@]1(Cc2ccc(OC)cc2)[C@H]2c3cc(C(=O)N4CCCC4)n(CCSCCO)c3C[C@H]2CN1C(=O)c1ccccc1` yielded a z-score of 0.353. Take `COC(=O)c1c(CC[C@@H](CO)NC(=O)NCCc2c[nH]c3ccccc23)oc(C(=O)Cc2ccccc2)c1C(=O)OC`: the z-score was 1.35. The figure for `O[C@@H](Cc1ccccc1)[C@@H](/C=C/C1CC1)NCc1cccc(Cl)c1` is -0.891; for `CN1CCC(CCCO)=CC1c1cccs1` (stereo not given) it is -0.34; for `CO[C@H]1O[C@H](CO)[C@@H](OC(=O)Nc2ccc(Br)cc2)[C@@H]2OC(=O)[C@H](Cc3cccc(Br)c3)C/C=C/C[C@@H](Cc3cccc(Br)c3)C(=O)O[C@@H]12` it is -1.34. Consider `COCC(=C=CC[C@@H](O)c1ccc(OCCO)cc1)C[C@@H](O)c1ccccn1`, for which the z-score was -0.495.

For `COC(=O)[C@@]1(Cc2ccc(OC)cc2)[C@H]2c3cc(C(=O)N(C)C)n(Cc4ccc(C(F)(F)F)nc4)c3C[C@H]2CN1C(=O)c1ccccc1`, the z-score is 0.133. As to `COCCCNC(=O)[C@@H]1c2ccccc2C(=O)N(Cc2ccccc2OC)[C@H]1c1ccc(CO)cc1`, the z-score turned out to be 1.13. In turn, `O=C1O[C@@H](c2ccccc2)[C@@H](c2ccccc2)N2[C@@H](c3ccc(OCCO)cc3)[C@]3(C(=O)Nc4ccc(C#CCCO)cc43)[C@@H](C(=O)NC[C@H](O)c3ccccc3)[C@H]12` had a z-score of 0.148. On to `O=C(O)[C@H]1C[C@H]2C(=O)N3CCC[C@H]3C(=O)N2[C@H]1c1ccc(O)cc1`, for which the z-score amounted to 0.684. For the molecule `[N-]=[N+]=NCc1ccccc1C[C@@]1(C(=O)NCC(O)CO)N=C(c2ccc(OCCCO)cc2)O[C@@H]1c1ccccc1` (stereo not given in full), the z-score is -1.07.
